Out of some 2,100 compounds screened, about 480 (23%) were called active. Not shown: some 5% with an inconclusive outcome.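 How the source made its calls: active means fitted curve reaches 40% activation at or below the top valid concentration, in every replicate test; inconclusive means replicate tests disagree on the call; inactive means the rest, including activity in the opposite direction.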 These entries were drawn from the full list. Measured potencies and affinities stand elsewhere.
Experiment: PGC1a acetylation increase, cellular AlphaLISA – cell-based, cherry-picked samples, set 6, dose response (AID 720513);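 further: cells made to overexpress flag tagged PGC1a plus GCN5 acetyltransferase by viral infection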
Settings: U2OS PGC1a acetylation AlphaLISA, overnight, 0 = neutral, -100 = inhibitor control; series mostly up to 19.5 µM

outcome, inactive:
COC(=O)c1ccc(CSc2nc3c(cnn3-c3ccc(Cl)cc3)c(=O)[nH]2)o1, O=C(NCc1ccc2c(c1)OCO2)C1CCN(S(=O)(=O)c2cccs2)CC1, CC(=O)N1CCN(S(=O)(=O)c2cccc(C(=O)Nc3ccc4c(c3)OCO4)c2)CC1, Cc1cc(C)n(-c2nc(O)cc(=O)[nH]2)n1, C[C@H]1CN([C@@H](C)CO)C(=O)CCCn2nncc2CO[C@@H]1CN(C)C(=O)Nc1ccccc1, O=C(Cc1ccc(Cl)cc1)Nc1ncccn1, NS(=O)(=O)c1cccc(NC(=O)CSc2ccccn2)c1, CC(C)OC(=O)c1c(F)c(F)c(N2CCOCC2)c(F)c1F, Cc1noc(C)c1S(=O)(=O)N(C)C[C@H]1Oc2ccc(NC(=O)Nc3ccccc3)cc2CC(=O)N([C@H](C)CO)C[C@H]1C, CCC(CC)NC(=O)Cc1ccc(S(=O)(=O)N2CCOCC2)s1, O=S(=O)(c1ccc(Br)s1)N1CCN(Cc2ccc3c(c2)OCO3)CC1, Cc1cccnc1C(NC(=O)C1CCN(Cc2cn(C)c3ccccc23)CC1)c1ccc(Cl)cc1 (stereo not given), Cc1c(/C(O)=C2\C(=O)C(=O)N(CCCN(C)C)C2c2ccccc2)cnn1-c1ccccc1 (stereo not given), CC1CN(c2oc(-c3cccs3)nc2C#N)CC(C)O1 (stereo not given), COc1ccc(C2=NOC(C(=O)Nc3cccnc3)C2)cc1 (stereo not given), Cc1ccc(CNC(=O)c2ccc(CS(=O)(=O)c3ccccc3)o2)cc1, O=C(c1cccc(F)c1)N1CCN(C(=O)c2cc(-c3ccc(Cl)cc3Cl)on2)CC1, C[C@H](CO)N1C[C@H](C)[C@@H](CN(C)CC2CCOCC2)Oc2ncc(Br)cc2C1=O, O=c1c(Cl)c(NCCCO)cnn1-c1nc2ccccc2[nH]1, COc1ccc(NC(=O)CN(C)C(=O)CCNC(=O)c2ccccc2OC)cc1, COc1ccc(C(=O)Sc2nncc3ccccc23)cc1, CC(=O)Nc1ccc(Oc2sc(C(=O)c3ccccc3)c(N)c2C#N)cc1, c1ccc(CNc2ncnc3nc[nH]c23)cc1, COc1ccc(Nc2ccnc3ccccc23)cc1, Brc1ccc2ncnc(NCc3ccccc3)c2c1, Nc1nn(-c2ccccc2)nc1C(=O)OCc1ccccc1, N#Cc1c(-c2cccc(Br)c2)cc(-c2ccco2)[nH]c1=O, COCc1ccc(CN2CCC(n3nccc3NC(=O)c3ccc4c(c3)OCO4)CC2)o1, CSCC(=O)N1CCCC(CO)(Cc2ccccc2C)C1 (stereo not given), CO[C@H]1CN(C)C(=O)c2cc(NS(C)(=O)=O)ccc2OC[C@H](C)N(C(=O)NC(C)C)C[C@@H]1C, Cc1ccc(Nc2nc(C)cc(C)c2C(N)=O)c(C)c1, O=C(/C=C/c1ccc(N2CCCCC2)c([N+](=O)[O-])c1)c1ccc(O)cc1, O=c1[nH]nc(-c2ccc(NCCCO)c([N+](=O)[O-])c2)c2ccccc12, Cc1ccc(NC(=O)C2C(c3ccccc3)C2(Cl)Cl)c(C)c1 (stereo not given), CCOc1ccc2nnc(-c3ccc(Br)cc3)n2n1, CS(=O)(=O)Nc1ccc2c(c1)[C@@H]1C[C@H](CC(=O)N3CCc4ccccc4C3)O[C@@H](CO)[C@@H]1O2, Nc1ncc([N+](=O)[O-])c(N2CCCCCC2)n1, CCNC(=O)NC(=O)COc1ccccc1C#N, O=C1c2ccccc2-[n+]2ccc3c([nH]c4ccccc43)c21, Cc1[nH]c(=O)[nH]c(=O)c1S(=O)(=O)Nc1ccc(F)c(Cl)c1, CCc1ccc(NC(=O)CSc2nnc(-c3cnccn3)n2Cc2ccco2)cc1, CCn1c(SCC(=O)Nc2ccc(OC)c(OC)c2)nnc1-c1cccs1, COCC(=O)OCC(=O)Nc1cc(C(C)(C)C)nn1-c1ccccc1, CN1[C@@H]2CC(OC(=O)[C@H](CO)c3ccccc3)C[C@H]1[C@@H]1O[C@@H]12 (stereo not given in full), CCOC(=O)C1CN(S(=O)(=O)c2ccccc2)c2cc(S(=O)(=O)CC)ccc2O1 (stereo not given), CCOC(=O)C1CN(S(=O)(=O)c2ccc(C)cc2)c2cc(S(=O)(=O)CC)ccc2O1 (stereo not given), Cc1cc2nc(/C=C/c3cccnc3)[nH]c2cc1C, COc1ccc(C2c3[nH]c4ccccc4c3C[C@H]3C(=O)N(c4ccccc4C(=O)N4CCC[C@@H]4C(=O)O)C(=O)N23)cc1 (stereo not given in full), O=C(CCC1CCN(Cc2ccccc2Cl)CC1)NC1CC1, CC(=O)NC1CCN(CC(=O)Nc2nccs2)CC1, Cc1ccccc1Oc1cc(-n2ncc(Cl)c(Cl)c2=O)ncn1, CC(C)(C)NC(=O)Cn1nnc(-c2ccccc2NC(=O)c2ccco2)n1, O=C(Cc1ccccc1)Nc1ccc(Cl)cn1, Cc1noc(C)c1NC(=O)Nc1ccc2c(c1)C(=O)N([C@@H](C)CO)C[C@@H](C)[C@@H](CN(C)CC1CCCCC1)OCCCC[C@H](C)O2, COc1cc(CN2CCN(Cc3ccccc3C(F)(F)F)CC2)cc(OC)c1OC, COc1ccccc1CN1C[C@@H]2C[C@@H](c3cccc(C)n3)N3CCC[C@@]23C1=O, Cc1nc(C(C)N(C)Cc2nc(-c3ccc4c(c3)OCO4)no2)c(C)s1 (stereo not given), CC(NC(=O)Nc1cccnc1)(C(F)(F)F)C(F)(F)F, CC(=O)c1cccc(NC(=O)Nc2cccnc2)c1, C#CC(CC)(CC)NC(=O)c1ccc(Br)s1, COc1ccccc1C#Cc1ccc2c(c1)O[C@@H](CN(C)Cc1cccnc1)[C@H](C)CN([C@H](C)CO)S2(=O)=O, OC(c1cc(C(F)(F)F)nc2c(C(F)(F)F)cccc12)C1CCCCN1 (stereo not given), Cc1ccc(-c2cnc3c(c2)C(=O)N([C@H](C)CO)C[C@H](C)[C@@H](CN(C)C)O3)cc1, C[C@@H](C(=O)Nc1cc(C(F)(F)F)ccc1N1CCOCC1)N1C(=O)C2CC=CCC2C1=O (stereo not given in full), C[C@@H]1CCCCO[C@H](CN(C)Cc2ccc(Cl)c(Cl)c2)[C@H](C)CN([C@@H](C)CO)C(=O)c2cc(NC(=O)Nc3ccc(F)cc3)ccc2O1, CCCCn1c(SCC(=O)NCc2ccc3c(c2)OCO3)nnc1C(CC)N(C)C (stereo not given), COc1cc2cc(C)c3nnc(SCC(=O)Nc4cc(C)on4)n3c2cc1OC, Cc1nc2ccccn2c1C(=O)/C=C/c1ccc(F)cc1, CN(C)C(=O)c1ccc(-c2ccc([C@H]3[C@H]4CN(C(=O)CC5CC5)CC(=O)N4[C@H]3CO)cc2)cc1, O=C(CCN1CCc2ccccc2C(c2ccccc2)C1)c1ccc2c(c1)OCCO2 (stereo not given), O=C(O)c1ccc2c(c1)OCCCO2, CCC(C)NC(=O)c1ccc2c(SCC(=O)O)c3c(nc2c1)CCCC3 (stereo not given), COc1cccc(C(=O)CSc2nnc(CNS(=O)(=O)c3ccc(C)cc3)n2C)c1, C[C@@H]1CN([C@@H](C)CO)C(=O)c2cc(NC(=O)CCCN(C)C)ccc2O[C@@H](C)CCCCO[C@@H]1CN(C)Cc1ccc(C(F)(F)F)cc1, CC1=CC=CC2=NC(=O)CC(C)(C(=O)N(CC(=O)NC3CCCC3)c3ccccc3C)N12 (stereo not given), Cn1c(=O)cc(OCCCC(=O)NC2CCCC2)c2ccccc21, c1nc(NC2CCCCCC2)c2[nH]cnc2n1, O=C(Nc1cccc(F)c1)C1CCN(S(=O)(=O)c2cccc3nonc23)CC1, CCOc1cc(C)c(S(=O)(=O)N2CCCC2)cc1C, CCOc1ccc(S(N)(=O)=O)cc1-c1nc2c(C(C)(C)C)nn(C)c2c(=O)[nH]1, O=C(CC1CC1)N[C@@H]1CC[C@@H](CCNS(=O)(=O)c2ccc(Cl)cc2)O[C@@H]1CO, Cc1cccn2c(=O)c3cc(C(=O)NCc4ccco4)c(=N)n(CCc4ccccc4)c3nc12, O=C(NCc1ccco1)c1ccc(Cn2c(=O)c3ccccc3n(Cc3ccc(Cl)cc3)c2=O)cc1, COc1cccc(C(=O)NCCS(=O)(=O)N2CCN(C(=O)c3ccco3)CC2)c1, COc1ccc(S(=O)(=O)NCCC(=O)NCc2ccc(F)cc2)cc1, Cc1ccc(S(=O)(=O)N2CCCC(C(=O)NCCC3=CCCCC3)C2)cc1 (stereo not given), COc1ccc(CCNC(=O)c2ccc(Cl)cc2)cc1, COc1ccc(CCNc2ccc(C(CC(N)=O)NC(=O)c3cc(C)cc(C)c3)cc2[N+](=O)[O-])cc1 (stereo not given), CN(C[C@H]1N[C@@H](CO)[C@@H]1c1ccc(C2=CCCC2)cc1)C(=O)c1cccc(F)c1, Cc1ccsc1C(=O)Nc1cc(Cl)ccc1-n1cncn1, S=c1nc[nH]c2c1cnn2Cc1ccccc1, CCCC[C@@]1(C2CCCC2)Cc2cc(OCC(=O)O)c(Cl)c(Cl)c2C1=O, COC(=O)c1nn(-c2ccccc2)ccc1=O, CC(=O)N1/C(=C/c2ccc(N(C)C)cc2)C(=O)c2ccccc21, CC1CCCCC1NC(=O)C1CCN(C(=O)NC2CCCCC2)CC1 (stereo not given), O=C1Nc2ccccc2N=C(c2ccccc2)C1N(Cc1ccc(F)cc1)C(=O)c1cccnc1 (stereo not given), COc1ccc(NC(=O)/C(Cl)=C(/Cl)S(=O)(=O)Cc2ccccc2)cn1, O=C(NCc1ccc2c(c1)OCO2)c1nc(S(=O)(=O)Cc2ccccc2)ncc1Cl, N#CCSc1nnc(COc2ccc3ccccc3c2)o1, O=S(=O)(Nc1cccc(CCc2ccccn2)c1)c1ccc2ccccc2c1

Reference: PubChem BioAssay AID720513 (Broad Institute, 2013)
